In PubChem BioAssay AID1159580 (chemical genetic matrix, 2015):
Among all 5,500 compounds or so, about 2,000 (36%) were called active. Not shown: some 18% with an inconclusive outcome. Rule as the data show it: active = normalized growth mostly below about 0.91 (no sharp cut-off); inconclusive = no clear call, values can overlap the other calls; inactive = mostly above about 0.92. The list shows a part of the results.

Assay: chemical genetic growth profiling, strain panel (AID 1159580);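 also: tested at 20 µM; growth read once vehicle control cultures reached saturation at 30 °C; 1 = growth at the plate median or of vehicle wells; lower values mean less growth of the strain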
Settings: S. cerevisiae deletion strains, growth OD

Measured: normalized growth

CSc1nc(N)c2ncn([C@@H]3O[C@H](COP(=O)(O)OP(=O)(O)O)[C@H](O)C3O)c2n1 (stereo partly drawn)
inactive: locus YAL013W, strain DEP1, active compounds read low 1.01 | locus YAL040C, strain CLN3, active compounds read low 1.01 | locus YCL061C, strain MRC1 (second series), active compounds read low 1.01 | locus YDR363W, strain ESC2, active compounds read low 1.04 | locus YER002W, strain NOP16, active compounds read low 1 | locus YJR075W, strain HOC1, active compounds read low 1.03 | locus YNL153C, strain GIM3, active compounds read low 1.03 | locus YNL175C, strain NOP13, active compounds read low 1.02 | locus YNL197C, strain WHI3, active compounds read low 0.99 | locus YNL224C, strain SQS1, active compounds read low 0.998 | locus YOR083W, strain WHI5 (second series), active compounds read low 1.02 | locus YPL055C, strain LGE1, active compounds read low 1.02 | locus YPL241C, strain CIN2, active compounds read low 1
